Here are results for 46 compounds from PubChem BioAssay AID1986 (Sanford-Burnham Center for Chemical Genomics, 2009).

SMILES strings stand for the structures. In all, about 290,000 compounds went through this assay and about 890 (0.31%) were called active. No stated cut-off is given here; in the data, active means inhibition mostly above about 52% (no sharp cut-off); inactive means mostly below about 76%. The list comes from a sample in which actives are over-represented; it also holds similar structures and randomly drawn compounds.

The nature of the experiment: cell-free HIV fusion peptide-binding blockers – biochemical, uHTS, fluorescence dequenching, primary screen (AID 1986). Particulars: 30 min, stronger effect = higher value.
The mark [1] stands for this setting: measured here: repeat confirmation average inhibition, at 18.6 µM.

On to `N#Cc1c(N)sc2c1CCN(CCc1ccccc1)C2`, for which the inhibition (at 20 µM) was 8.1% (inactive). With `Oc1ccc2nnc3c(Br)cnn3c2c1`, the inhibition was 82.2% (active) (at 20 µM) and 59.6% under setting [1]. On to `O=C1c2cccc3c(N4CCCCC4)ccc(c23)C(=O)N1CCO`, for which the inhibition (at 20 µM) was -0.2% (inactive). Regarding `O=C(O)CCCN1C(=O)/C(=C/c2ccncc2)SC1=S`, the inhibition (at 20 µM) is -0.7% (inactive). `COC(=O)c1cc(=O)c2cccc(OC)c2[nH]1`: the inhibition (at 20 µM) is -2.4% (inactive). For `COc1cc(OC)cc(C(=O)n2nc(C)cc2C)c1`, the inhibition (at 20 µM) was -0.7% (inactive). `O=C(NN1C(=O)/C(=C/C=C/c2ccco2)SC1=S)c1ccccc1O`: the inhibition is 65.1% (inactive) (at 20 µM) and 46.4% under setting [1]. Regarding `Cc1ccc(/C=C2\Oc3c(ccc(O)c3CN3CCN(CCO)CC3)C2=O)cc1`, the inhibition (at 20 µM) was 35.2% (inactive). Same read-out and setting: in the case of `CC(C)P(=O)(Cc1cccc(C#N)c1)C(C)C` it was 3.5% (inactive); in that of `O=C(C[n+]1ccc(C(=O)NCc2ccccc2)cc1)c1ccc(Cl)cc1`, 1.3% (inactive). Regarding `O=C(OCc1cncs1)c1cccs1`, under “at 20 µM”, the inhibition was 0% (inactive). Turning to `CCN(CC)c1ccc(/C=C(/C#N)C(=O)NCc2ccccc2)o1`, the inhibition (at 20 µM) is 128% (inactive).

For `O=C(N/N=C\c1ccc2c(c1)OCO2)c1ccc(Cn2cc(Br)c([N+](=O)[O-])n2)o1`, for the setting “at 20 µM”, the inhibition is -2.8% (inactive).

In the case of `CCSC1=N/C(=C\C=C2/Oc3ccccc3N2CC)C(=O)S1`, the inhibition is, setting by setting: (at 20 µM) 109% (active); under setting [1], 63%. Regarding `COc1ccc(/C=C2\SC(=S)N(C(Cc3ccccc3)C(=O)O)C2=O)cc1` (stereo not given), where the note is “at 20 µM”, the inhibition is 38.4% (inactive). For `O=[N+]([O-])c1ccc(/C=N\NS(=O)(=O)c2ccc(F)cc2)o1`, the inhibition (at 20 µM) was 1.3% (inactive). As for `CCOc1cc(/C=C2\C(=N)N3N=C(N4CCCCC4)SC3=NC2=O)ccc1OC(=O)c1ccco1`, the inhibition (at 20 µM) is 20.5% (inactive). Still for that read-out and setting: in the case of `O=C(O)c1cccc(NC(=S)N/N=C/c2ccccc2OCc2ccc(Br)cc2)c1` it was 65.6% (active).

In the case of `COc1cc(OC)cc(C(=O)N2CCN(C(=O)c3ccc(-c4ccccc4)cc3)CC2)c1`, the inhibition (at 20 µM) was -0.7% (inactive). Take `Cc1ccc(C(=O)Nc2ccc(Oc3ccc(C(=O)O)c(C(=O)O)c3)cc2)cc1C`: the inhibition (at 20 µM) is 17.4% (inactive). In the case of `CC(C)=C1C(=O)NN(c2ccc(C)c(Cl)c2)C1=O`, the inhibition (at 20 µM) is 66.4% (active). Regarding `O=C(O)c1ccc2c3c(cccc13)C(=O)N(c1ccccc1)C2=O`, the inhibition (at 20 µM) was 24.2% (inactive). On to `COc1ccc(-n2c(O)c(/C=N/n3cnnc3)c3ccccc3c2=O)cc1`, for which the inhibition (at 20 µM) is -1% (inactive). Still for that read-out and setting: in the case of `COc1ccccc1NC(=O)CSc1nnc(Cn2c(=O)sc3ccccc32)n1C` it was 0.2% (inactive).

For the compound `CC(C)c1onc(C(=O)NCCc2ccccc2)c1[N+](=O)[O-]`, the inhibition (at 20 µM) is -0.8% (inactive). As for `COc1ccccc1/C=C/C(=O)NCC(=O)n1nc(C)cc1C`, the inhibition (at 20 µM) was 0.9% (inactive). The same measure, in the same setting: the figure for `COc1ccc(/C=c2\s/c(=C/C(=O)c3ccc(C)cc3)[nH]c2=O)cc1OC` is 77.2% (active); for `O=C(O)C(Cc1ccccc1)N1C(=O)/C(=C/c2ccccc2)SC1=S` (stereo not given) it is 21.1% (inactive). With `Cc1ccc(Oc2cc([N+](=O)[O-])cc3c2C(=O)Nc2ccccc2O3)cc1`, the inhibition (at 20 µM) is 40.9% (inactive). On to `O=C1NC(=Nc2ccccc2)/C(=C/c2ccco2)S1`, for which the inhibition (at 20 µM) is 47.9% (inactive). The same measure, in the same setting: in the case of `N#C/C(=C\c1ccc(-c2ccccc2C(=O)O)o1)c1nc2ccccc2[nH]1` it was 29.4% (inactive); in that of `NC(=O)CSc1nc(C23CC4CC(CC(C4)C2)C3)nc2ccccc12`, -1.1% (inactive); in that of `CCCNC(=O)Cn1c(=O)/c(=C\c2ccc(-c3ccc([N+](=O)[O-])cc3)o2)s/c1=C\C(=O)C(C)(C)C`, 145% (inactive).

For the compound `COc1ccc(C2(C(=O)NCCCN(C)C)CCOCC2)cc1`, the inhibition (at 20 µM) was 2.4% (inactive). Still for that read-out and setting: the figure for `O=S(=O)(O)c1cccc(N=Nc2c(O)ccc3ccccc23)c1` is 10.9% (inactive); for `CCOC(=O)c1ccccc1N1C(=O)C2Sc3[nH]c(=O)sc3C(/C=C/c3ccccc3)C2C1=O` (stereo not given) it is 31.6% (inactive); for `Cc1ccc(S(=O)(=O)Cc2cn3cccnc3n2)cc1` it is -2.2% (inactive).

Consider `CCCCN1C(=O)/C(=C/C=C2\Oc3ccccc3N2CC)SC1=S`, for which, where the note is “at 20 µM”, the inhibition is 149% (inactive). Same read-out and setting: the figure for `Cc1ccc(/C=C(\C#N)C(=O)NC(C)c2ccccc2)o1` (stereo not given) is 0.2% (inactive); for `CCc1oc2ccccc2c1C(=O)CCN1CCCCC1` it is -3.9% (inactive); for `CCCCn1c(N)c(NCc2ccccc2OC)c(=O)[nH]c1=O` it is 2.3% (inactive). Take `CC(C)(C)C(=O)/C=c1\s/c(=C\c2ccc(-c3ccc([N+](=O)[O-])cc3)o2)c(=O)n1CC(=O)NC(N)=O`: where the note is “at 20 µM”, the inhibition was 76.8% (active). In the case of `O=C(CCN1C(=O)/C(=C\c2ccco2)SC1=S)Nc1ccc(C(=O)O)c(O)c1`, the inhibition (at 20 µM) was 75.4% (active). As for `Nc1cc(=O)[nH]c(SCC(=O)N2N=C(c3ccc4ccccc4c3)CC2c2ccccc2)n1` (stereo not given), the inhibition (at 20 µM) was -0.7% (inactive). As to `COc1ccc(/C=N\NS(=O)(=O)c2ccc(Br)cc2)cc1COc1ccccc1[N+](=O)[O-]`, the inhibition (at 20 µM) is -1.1% (inactive).

Regarding `O=C(O)C1Nc2c(O)cc(Cl)c([N+](=O)[O-])c2C2C=CCC12` (stereo not given), the inhibition by setting is: (at 20 µM) 66.8% (inactive); under setting [1], 41%.
